FMDV antiviral: antivirals against foot and mouth disease virus | Potency, µM (titrated, usually from 57.9 µM), for the others: at the highest dose activity change, negative = inhibition, hits mostly inhibitors | FMDV antiviral cell-based qHTS | 410,000 compounds, 1.2% hits; calls by dose curve; tested in HEK293T cells; further: read-out not given here; potency means the concentration at half of the fitted maximal effect; nearly all actives have a fitted effect of over 45% in size
HCMV antiviral: inhibitors of human cytomegalovirus | HFF cells, HCMV-luciferase reporter, 72 h; hits give low values | activity change, negative = inhibition, % at 57.5 µM | 410,000 compounds, 4.5% hits | AID 1259415; in the data active means activity change below about -60%; inconclusive means no clear call, values can overlap the other calls; inactive means above about -39%
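HFF cells seeded 16 h at 37C, treated with compounds, infected with luciferase-reporter HCMV at MOI 1 PFU/cell; luciferase read at 72 h post infection, normalized to buffer-only and Salinomycin controls.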
Vaccinia mCherry: inhibitors of vaccinia virus infection (mCherry reporter signal) | Vaccinia virus mCherry reporter infection, fluorescence | 310,000 compounds, 0.63% hits | Potency, µM (highest dose often 36.5 µM), without a hit: top-dose activity change, negative = inhibition, hits mostly inhibitors | AID 720579; calls by dose curve; tested in A549 cells; further: potency means the concentration at half of the fitted maximal effect; nearly all actives have a fitted effect of over 35% in size
Vaccinia Venus: vaccinia inhibition (Venus reporter); Potency, µM (top dose mostly 36.5 µM), inactives show at the highest dose activity change, negative = inhibition, usual class: inhibitors; Vaccinia virus Venus reporter expression, fluorescence; 330,000 compounds, 0.46% hits; calls by dose curve; tested in A549 cells; further: potency means the concentration at half of the fitted maximal effect; nearly all actives have a fitted effect of over 30% in size
HCV inh: blocks hepatitis C virus; Huh7.5.1 HCVcc-Cre infection, luciferase reporter, 44 h; Potency, µM (series often up to 41.8 µM), for inactives: at the highest dose activity change, negative = inhibition, most hits filed as inhibitors; 340,000 compounds, 3.4% hits; AID 651820; active means well fitted inhibition curve with a large enough effect; inconclusive means small, poorly fitted or top-dose-only effect, or another doubt; inactive means no such curve, though single readings can be large or run the other way; further: potency means the concentration at half of the fitted maximal effect
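After 44 h co-culture of compound, cells and HCVcc-Cre (~0.5 moi), substrate is added for 15 min at room temperature and luciferase measured over 15 sec. Cells were seeded at 1,000/well and pre-cultured 4 h.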
The depositor's hits bear a star; i = inactive; ? = inconclusive; . = not tested or not shown; + = active, no number; ! = not confirmed by another sample; [ ] = another dose, or the depositor's remark. Rows were chosen to be rich in hits. Some 7.3% of all compounds tested hit in one or more screens of this group. On the % scale 0 is the no-effect control and ±100 the full control effect.

SMILES | FMDV antiviral | HCMV antiviral | Vaccinia mCherry | Vaccinia Venus | HCV inh
C=CCN(c1ccccc1)S(=O)(=O)c1cccc(C(=O)Nc2ccc(N3CCOCC3)cc2)c1 | 22µM* | ? | ? | ? | 7.1µM*
CC[N+](C)(CC)CCC/C(=N/O)C(O)(c1ccccc1)c1ccccc1 | 7% | -65* | i | 0% | 10%
C[C@@H]1C[C@@H](CC(=O)NCC2Cc3cccc(-c4ccncc4)c3O2)NC(=S)N1 (stereo partly specified) | 8% | . | i | -26% | .
CC(=O)c1ccc(S(=O)(=O)N2CCN(C(=O)c3ccccc3Cc3ccccc3)CC2)cc1 | -11% | -21 | -21% | -6% | 5%
CCCCOCC1CN(CCCC)S(=O)(=O)c2c(cccc2N2CCCCC2)O1 (stereo unspecified) | . | -1 | . | . | .
COc1cccc(CCNC(=O)c2ccc(Cn3c(SCc4ccccc4)nc4cccnc43)cc2)c1 | -14% | 35 | -17% | -14% | .
COc1ccc(S(=O)(=O)c2c(C(=O)c3ccc(C)c(C)c3)cnc3ccc(C)cc23)cc1 | -9% | ? | -26% | -10% | .
COc1ccc2c(c1)-c1nc(-n3ncc(C(=O)NCC4CCCN(C)C4)c3C3CC3)ncc1CC2 (stereo unspecified) | -19% | . | -14% | 0% | .
COc1ccc(C(O)C(CN2CCOCC2)c2ccccc2)cc1F (stereo unspecified) | 5% | -8 | . | . | 0%
Cc1cc(NC(=O)CSc2c3c(nc4ccccc24)CCC3)no1 | ? | 33 | -6% | -22% | -20%
COC(=O)c1c(NC(=O)CSc2nnc(-c3ccco3)n2C)sc(C)c1C | -7% | 0 | -9% | ? | -14%
COc1ccc(N(C(=O)CCl)C(C(=O)NC2CCCCC2)c2cccnc2)cc1 (stereo unspecified) | 11µM* | -102* | 11µM* | 2.8µM* | 3.2µM*
O=S1(=O)CCOC[C@H](c2ccccc2)N1Cc1ccc(Cl)c(Cl)c1 | . | . | i | -20% | .
COc1cccc(CN2CCN(C3CCN(c4ccccc4C)CC3)CC2CCO)c1 (stereo unspecified) | -21% | -4 | . | . | -1%
O=c1nc2ccccc2c2n1CC(CN1CCN(c3ccccc3)CC1)N2 (stereo unspecified) | -7% | . | i | -17% | .
COc1ccc2nc(C)cc(N3CCN(S(=O)(=O)c4ccccc4F)CC3)c2c1 | ? | -10 | . | . | 7.1µM*
Cc1cc(N)n2nc(C(F)(F)F)nc2n1 | -1% | -92* | -11% | -8% | 11%
COc1ccccc1NC(=O)Nc1ccc2c(c1)OCCO2 | 19% | 53 | . | . | -3%
Cn1c2c(c(=O)n(C)c1=O)C(C(F)(F)F)(C(F)(F)F)N=C(CCC1CCCCC1)N2 | 14µM* | -103* | ? | ? | ?
O=C(N/N=C/c1ccco1)c1cc(-c2cccc3ccccc23)n[nH]1 | 0% | 89 | . | . | 0%
CC/C(=N/Nc1cccc(C)c1)c1cnnc(SC)n1 | ? | -68* | ? | -29% | 10µM*
Cc1cccc(OCCN2C(=O)C(=O)c3cccc(C)c32)c1 | -9% | -31 | -1% | -9% | 31%
COc1ccccc1Nc1nc(-c2sc(NC(=O)C(C)(C)C)nc2C)cs1 | -17% | -88* | ? | -29% | 2.5µM*
Cc1ccccc1-c1nc(CS(=O)(=O)CC(=O)N2CCN(c3ccccc3)CC2)c(C)o1 | ? | -29 | -21% | -18% | .
Cc1ccc(C)c(N2CCN(C(=O)c3cc(S(=O)(=O)N4CCCCC4)cn3C)CC2)c1 | -12% | 14 | i | -16% | .
SMILES | FMDV antiviral | HCMV antiviral | Vaccinia mCherry | Vaccinia Venus | HCV inh
COc1ccccc1CNC(=O)CCCN1C(=O)CSc2c1c(C)nn2-c1ccccc1 | -25% | 8 | 3% | 3% | .
C/C(=N/O)c1ccccn1 | -11% | 20 | 6% | -5% | 20%
CC(C)C(=O)N1CCN(c2ccc(NC(=O)c3ccc4c(c3)OCCO4)cc2Cl)CC1 | 11µM* | -80* | . | . | 13µM*
O=C(O)c1cccc(N/N=C/c2ccc(F)c(F)c2)c1 | -33% | 33 | i | -1% | 1%
Cc1ccc(Nc2nc(-c3c(C)nc4ncccn34)cs2)cc1 | ? | 8 | ? | ? | ?
O/N=C/c1ccc2cccc(OCc3ccccc3)c2n1 | -23% | -31 | . | . | ?
Cc1ccc(C)c(NC(=O)C2CCN(S(=O)(=O)c3c(C)noc3/C=C/c3cccs3)CC2)c1 | -19% | ? | -7% | -9% | .
CC1=NN(c2ccccc2)C(=O)C1=Cc1ccccc1 | 0% | -12 | -21% | -16% | .
CCOC(=O)c1sc(NCc2ccco2)c(-c2nc3ccccc3s2)c1N | 3% | 94 | . | -14% | 10µM*
O=C(NCc1ccccn1)c1cc(-c2ccc(-c3ccccc3)cc2)nc2ccccc12 | 17% | -94* | . | . | ?
Cc1oc(-c2ccccc2F)nc1CS(=O)(=O)CC(=O)N1CCN(c2ccccc2)CC1 | 25µM* | -19 | ? | ? | -11%
CCOC(=O)c1cccn1C1C(=O)N(Cc2ccc(C(F)(F)F)cc2)c2ccc(OC(F)(F)F)cc21 (stereo unspecified) | . | -13 | . | . | .
Nc1cc2c(cc1Cl)-c1ccccc1C2=NO | 41% | ? | ? | ? | 5µM*
COc1cccc(CNS(=O)(=O)c2ccc3c(c2)CC(C)N3C(=O)C2CC2)c1 (stereo unspecified) | -21% | ? | -2% | -11% | ?
CCCC(=O)OCCNc1cc(SCc2ccco2)c2nonc2c1[N+](=O)[O-] | 0% | 16 | 10µM* | ? | 9%
O=C(Cn1cc(C(=O)c2cccs2)c2ccccc21)Nc1ccc(Br)cc1 | -26% | -23 | -14% | -7% | .
COC(=O)c1c(NC(=O)COC(=O)Cn2cnc3ccccc32)sc(C)c1C | 6% | 2 | -12% | -17% | ?
Cc1c(C)n(Cc2ccccc2)c2ccc(C(=O)NCc3ccccc3F)cc12 | 17% | + | -11% | -6% | .
Cn1c(-c2ccccc2)cnc1SCC(=O)N1CCCCC1 | 16µM* | -1 | . | -30% | 7%
CCOC(=O)c1ccc(NC(=O)Cn2ncc(Cl)c(Cl)c2=O)cc1 | 40µM* | -100* | ? | ? | ?
CC(C)c1cc(C(=O)N2CCN(C(c3ccccc3)c3ccccc3)CC2)no1 | -11% | -8 | i | -18% | ?
Cc1nn(-c2ccccc2)c2c1cc1c(=O)n(C)c(=O)nc-1n2-c1cccc(Cl)c1 | -14% | 28 | 8% | 12% | .
COc1ccc(-n2nc(C(=O)NCCc3ccc(OC)c(OC)c3)c3c4ccccc4n(C)c3c2=O)cc1 | 0% | 67 | -11%[7.34 µM] | -1%[7.34 µM] | .
